The supplement of paper PMC13380429
Unmarked numbers belong to inactive results.

Tested on: Vero E6 infected with SARS-CoV-2
Test: inhibition of SARS-CoV-2 cytopathic effect; higher = more antiviral protection, active = above 15
Conditions: 48 h

Structure (SMILES) | inhibition of SARS-CoV-2 cytopathic effect (1 nM) [%] | inhibition of SARS-CoV-2 cytopathic effect (8.33 nM) [%] | inhibition of SARS-CoV-2 cytopathic effect (100 nM) [%] | inhibition of SARS-CoV-2 cytopathic effect (833.33 nM) [%] | inhibition of SARS-CoV-2 cytopathic effect (10000 nM)
CC(C)[C@H](C(=O)Nc1ccc(C(=O)NO)cc1)c1ccccc1 | 3.84 | 0.31 | -0.75 | 1.02 | 0.89%
OC[C@H]1O[C@@H](Oc2ccc(O)cc2)[C@H](O)[C@@H](O)[C@@H]1O [arbutin] | -0.81 | 0.67 | 0.6 | -2.34 | 0.83%
CN1CCN(c2cc3c(cc2F)c(=O)c(C(=O)O)cn3-c2ccc(F)cc2)CC1 [difloxacin] | -1.68 | 2.12 | 0.47 | 0.94 | 1.41%
CC[C@@]1(O)C(=O)OCc2c1cc1n(c2=O)Cc2c-1nc1cc(F)c(C)c3c1c2[C@@H](N)CC3 [exatecan-mesylate] | -2.4 | -0.39 | -7.04 | -15.8 | -20.5%
Clc1ccc(N2CCN(Cc3c[nH]c4ncccc34)CC2)cc1 | -0.1 | -0.31 | -2.94 | 1.1 | -3.38%
CC(=O)NCCCOc1ccc(C(=O)N2CCC(N3C(=O)CCc4ccccc43)CC2)cc1 | 2.92 | -2.2 | 0.95 | 1.64 | 3.15%
CCCCCCCC/C=C\CCCCCCCC(=O)NCCO [oleoylethanolamide] | 1.05 | -0.89 | -0.87 | 0.17 | -4.33%
N#Cc1ccc(NCCNCC(=O)N2CCC[C@H]2C#N)nc1 | 0.59 | 2.4 | -0.06 | 3.35 | 2.5%
O=c1cc(-c2ccc(O)c(O)c2)oc2cc(O)cc(O)c12 [luteolin] | 1.96 | 0.53 | -1.61 | -0.15 | 7.72%
N#CN1CCCC1 [pyrrolidine-1-carbonitrile] | 3.76 | 2.93 | -2 | 1.38 | 2.45%
CNC(=O)[C@@H](NC(=O)[C@H](CC(C)C)[C@H](O)C(=O)NO)C(C)(C)C [marimastat] | -4.07 | 2.33 | -5.18 | -6.93 | -13.7%
CCCCCOc1ccc(-c2ccc(-c3ccc(C(=O)N[C@H]4C[C@@H](O)[C@@H](O)NC(=O)[C@@H]5[C@@H](O)[C@@H](C)CN5C(=O)[C@H]([C@@H](C)O)NC(=O)[C@H]([C@H](O)[C@@H](O)c5ccc(O)cc5)NC(=O)[C@@H]5C[C@@H](O)CN5C(=O)[C@H]([C@@H](C)O)NC4=O)cc3)cc2)cc1 [anidulafungin] | -3.73 | 0.49 | 1.56 | 0.77 | -2.12%
CC(C)(C)S(=O)(=O)N[C@H]1CC[C@H](C(=O)Nc2ccc(C(F)(F)F)cn2)CC1 [velneperit] | 2.37 | -0.93 | -0.23 | -1.55 | -1.63%
C[C@]12CC[C@H](O)C[C@H]1CC[C@@H]1[C@@H]2CC[C@]2(C)[C@@H](C3=CC(=O)OC3)CC[C@]12O [digitoxigenin] | -1.6 | -1.96 | -11.8 | -13.3 | -19.4%
O=C(CCCl)NCCc1ccccc1 [fenaclon] | 4.5 | -2.28 | 0.58 | -1.53 | -1.25%
CC(=O)Nc1ccc(OC(C)=O)cc1 [diacetamate] | -0.51 | 0.65 | 3.04 | 0.82 | 2.03%
C[C@@H]1CN(CCCn2c3ccccc3c3ccccc32)C[C@H](C)N1 [rimcazole] | -0.92 | -0.33 | 0.18 | -2.52 | 31.1% (active)
COc1cc(C(=O)NCCCCCC(=O)O)cc(OC)c1OC [capobenic-acid] | -6.75 | -2.2 | -0.79 | -1.85 | 2.8%
CN1C(=O)N(c2cc(Cl)cc(Cl)c2)C(=O)[C@]12CN(c1ccc(C(=O)O)cn1)C[C@H]2c1ccc(C#N)cc1 | 1.7 | 0.43 | 1.42 | 1.84 | 1.57%
CCC(O)(CC(N)=O)c1ccccc1 (stereo not given) [3-hydroxy-3-phenylpentanamide] | 1.46 | 0.49 | -0.1 | -10.4 | 0.22%

Structure (SMILES) | inhibition of SARS-CoV-2 cytopathic effect (1 nM) [%] | inhibition of SARS-CoV-2 cytopathic effect (8.33 nM) [%] | inhibition of SARS-CoV-2 cytopathic effect (100 nM) [%] | inhibition of SARS-CoV-2 cytopathic effect (833.33 nM) [%] | inhibition of SARS-CoV-2 cytopathic effect (10000 nM)
O=C(NNc1ccccc1)c1ccncc1 [plurisin-1] | 0.37 | 1.32 | 1.76 | -2.79 | -6.02%
Cc1cccc(C)c1OCC(C)N (stereo not given) [mexiletine] | 4.03 | 3.45 | 2.85 | 7.08 | 5.03%
O=C(Nc1ccccc1)N1CCN(c2nc(-c3ccccc3)ns2)CC1 | 1.74 | 1.97 | 2.17 | 0.01 | -2.23%
CCCCCCCCCCCCCCCCCC(=O)OC[C@@H](O)[C@H]1OC[C@H](O)[C@H]1O [sorbitan-monostearate] | 0.02 | -1.4 | 1.63 | 2.62 | -0.38%
O=c1c(-c2ccc(O)cc2)coc2cc(O)ccc12 [daidzein] | 0.46 | 0.3 | 0.05 | -0.66 | -1.03%
COc1ccc(-c2ccc3c(N4CCOCC4)nc(N4C[C@@H](C)O[C@@H](C)C4)nc3n2)cc1CO | 1.75 | 0.2 | 2.09 | 0.86 | -2.33%
Nc1cccc(CNC(=O)c2ccc(Oc3ccc(OCc4cccc(F)c4)cc3)nc2)c1 | -2.39 | -0.37 | 0.75 | 0.65 | -2.15%
CN1CCCCC1CCN1c2ccccc2Sc2ccc([S+](C)[O-])cc21 (stereo not given) [mesoridazine] | -0.86 | -1.76 | -0.98 | -3.35 | -3.76%
OCC(CO)N[C@H]1C[C@](O)(CO)[C@@H](O)[C@H](O)[C@H]1O [voglibose] | 0.63 | -8.33 | 1.72 | 2.63 | 2.03%
COc1ccc(-n2nc(C(F)(F)F)cc2-c2ccc(Cl)cc2)cc1 | 2.57 | 3.29 | 1.98 | 1.58 | -5.13%
CCN(CC)CCNC(=O)c1ccccc1I | 1.9 | 1.7 | 2.44 | -2.04 | 2.51%
CCn1c(O)nnc1-c1ccc(Cl)cc1 [5-(4chlorophenyl)-4-ethyl-2,4-dihydro-3H-1,2,4-triazol-3-one] | -1.14 | -2.31 | -1.83 | 0.79 | 0.03%
Cc1cc(OCCCS(C)(=O)=O)cc(C)c1-c1cccc(COc2ccc3c(c2)OC[C@H]3CC(=O)O)c1 | -1.83 | 0.64 | -0.31 | 3.74 | 2.41%
CCc1c(-c2ccccc2)c(-c2ccccc2)nn1-c1ccccc1-c1cccc(OCC(=O)O)c1 | -2.24 | 3.84 | 0.2 | 0.13 | -0.58%
Cc1cc(C)c(S(=O)(=O)Nc2cccc(C(F)(F)F)c2)c(C)c1 | -1.28 | 1.26 | 1.15 | 1.42 | 2.48%
O=c1ncccn1[C@@H]1O[C@H](CO)[C@@H](O)[C@H]1O [zebularine] | -2.02 | -1.31 | 1.93 | 1.42 | -1.45%
N[C@@H]1CCCCN(c2c(F)cc3c(=O)c(C(=O)O)cn(C4CC4)c3c2Cl)C1 [besifloxacin] | -2.51 | 1.39 | 2.41 | 2.48 | 2.15%
CON(C)C(=O)N1N=C(c2cc(F)ccc2F)S[C@@]1(CCCN)c1ccccc1 [filanesib] | -0.78 | -1.05 | -1.91 | -0.01 | -2.39%
Cc1cc2c(cc1CC(=O)c1sccc1S(=O)(=O)Nc1onc(C)c1Cl)OCO2 [sitaxentan] | -0.88 | -1.81 | 0.75 | 1.22 | 1.37%
